Data on 17 molecules can be found in the supplement of paper PMC4237247.

Structures can show the parent of a compound that is named as a salt.

The subject of this experiment is HeLa. The experiment can be described thus: percent cells in S phase; higher = more S arrest. Particulars: 10 µM; 20 h. On the procedure: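 HTS of 79,827 drug-like compounds at 10 uM. HeLa cells in 384-well plates were treated for 20 h, fixed, stained with Vybrant DyeCycle Green and scanned on an Acumen eX3 cytometer to give per-well cell cycle profiles (% cells in each phase). The plate Z' was 0.51. Only hits are listed: G1 hits >4 SD and S hits >5 SD from the mean.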
Take `Cc1cc(N2CCCCC2)c(F)cc1[N+](=O)[O-]` (hit class: S-phase inhibitor): the “percent cells in S phase” value worked out at 29.5%.
With `Cn1c(SCc2ccccc2)nc2ccccc2c1=O` (hit class: S-phase inhibitor) the figure was 20.6%; with `Nc1ccn([C@H]2CC[C@@H](CO)O2)c(=O)n1` [Zalcitabine] (hit class: S-phase inhibitor), 21.2%.
With `COc1c(C)c2c(c(O)c1C/C=C(\C)CCC(=O)O)C(=O)OC2` [Mycophenolic acid] (hit class: S-phase inhibitor) the figure was 27.7%; with `CC[C@@H](C(=O)[C@@H](C)[C@@H](O)[C@H](C)CCc1ccc(C)c(O)c1C(=O)O)[C@H]1O[C@](CC)([C@H]2CC[C@](O)(CC)[C@H](C)O2)C[C@@H]1C` [Lasalocid sodium salt] (hit class: G1-phase inhibitor), 8.33%; with `c1ccc2c(c1)Nc1nc3ccccc3nc1O2` (hit class: G1-phase inhibitor), 7.38%.
With `CCN(CC)Cc1c(O)ccc2c(=O)c(-c3ccccc3)coc12` (hit class: S-phase inhibitor) the figure was 22.3%.
With `O=C(COc1ccc(Cl)cc1)NC(Cc1c[nH]c2ccccc12)C(=O)O` (configuration not stated) (hit class: G1-phase inhibitor), the “percent cells in S phase” value is 6.86%.
With `COc1ccc(C(=O)c2coc3ccc(OC)cc3c2=O)cc1` (hit class: G1-phase inhibitor) the figure was 7.3%; with `O=C1c2c(O)ccc(O)c2C(=O)c2c(NCCNCCO)ccc(NCCNCCO)c21` [Mitoxantrone dihydrochloride] (hit class: G1-phase inhibitor), 6.2%; with `Cc1ccc(-c2cc(-c3ccccc3Cl)[nH]n2)c(O)c1` (hit class: G1-phase inhibitor), 7.81%.
With `COc1ccc(CSc2nncn2N)cc1` (hit class: S-phase inhibitor) the figure was 19.7%.
With `C[C@@H]1C[C@H]2[C@@H]3C[C@H](F)C4=CC(=O)C=C[C@]4(C)[C@@]3(Cl)[C@@H](O)C[C@]2(C)[C@H]1C(=O)COC(=O)C(C)(C)C` [Clocortolone pivalate] (hit class: S-phase inhibitor) the figure was 23.2%; with `C[C@@H]1CCC[C@H](C)N1NC(=O)c1ccc(Cl)c(S(N)(=O)=O)c1` [Clopamide] (hit class: G1-phase inhibitor), 8.75%; with `COc1[nH]c2ccccc2c1C=NO` (hit class: S-phase inhibitor), 19.8%.
Regarding `CC(=O)C1=C(O)C(=O)N(CC(=O)O)C1c1ccccc1F` (configuration not stated) (hit class: S-phase inhibitor), the “percent cells in S phase” value is 20.4%.
With `Cc1cc([N+](=O)[O-])ccc1NCc1ccc(F)c(F)c1` (hit class: G1-phase inhibitor) the figure was 9.44%.
